# Test results reported in PubChem BioAssay AID1159580 (chemical genetic matrix, 2015).
# About 2,000 (36%) of roughly 5,500 compounds were called active. About 18% were inconclusive and are not listed. This is one part of the list. Values without a mark were called inactive. No stated cut-off is given here; in the data, active means normalized growth mostly below about 0.91 (no sharp cut-off); inconclusive means no clear call, values can overlap the other calls; inactive means mostly above about 0.92.
# Assay: chemical genetic growth profiling, strain panel (AID 1159580);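 further: tested at 20 µM; growth read once vehicle control cultures reached saturation at 30 °C; 1 = growth at the plate median or of vehicle wells; lower values mean less growth of the strain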
# Conditions: S. cerevisiae deletion strains, growth OD
# [1] = locus YAL013W, strain DEP1, active compounds read low
# [2] = locus YAL040C, strain CLN3, active compounds read low
# [3] = locus YCL061C, strain MRC1 (second series), active compounds read low
# [4] = locus YDR150W, strain NUM1, active compounds read low
# [5] = locus YDR363W, strain ESC2, active compounds read low
# [6] = locus YER002W, strain NOP16, active compounds read low
# [7] = locus YNL153C, strain GIM3, active compounds read low
# [8] = locus YNL175C, strain NOP13, active compounds read low
# [9] = locus YNL197C, strain WHI3, active compounds read low
# [10] = locus YNL224C, strain SQS1, active compounds read low
# [11] = locus YNL322C, strain KRE1, active compounds read low
# [12] = locus YOR083W, strain WHI5 (second series), active compounds read low
# [13] = locus YPL055C, strain LGE1, active compounds read low
# [14] = locus YJR075W, strain HOC1, active compounds read low
# [15] = locus YMR307W, strain GAS1, active compounds read low
structure (smiles),measurement,setting,value
CCCC(=O)NCCc1c2n(c3ccc(OC)cc13)Cc1ccccc1-2,normalized growth,[1],0.986
same,normalized growth,[2],1.08
same,normalized growth,[3],1.01
same,normalized growth,[4],1
same,normalized growth,[5],0.993
same,normalized growth,[6],0.995
same,normalized growth,"locus YNL128W, strain TEP1, active compounds read low",0.983
same,normalized growth,[7],0.754 (active)
same,normalized growth,[8],0.964
same,normalized growth,[9],0.97
same,normalized growth,[10],0.963
same,normalized growth,[11],0.995
same,normalized growth,[12],0.686 (active)
same,normalized growth,[13],1.01
same,normalized growth,"locus YPL241C, strain CIN2, active compounds read low",1.01
CCCC(=O)NCCc1c2n(c3ccc(OC)cc13)CCCc1ccccc1-2,normalized growth,[2],0.991
same,normalized growth,[3],1.01
same,normalized growth,[5],0.998
same,normalized growth,[6],0.996
same,normalized growth,"locus YGR078C, strain PAC10, active compounds read low",1.01
same,normalized growth,[14],0.995
same,normalized growth,[15],1.01
same,normalized growth,[7],0.984
same,normalized growth,[8],0.99
same,normalized growth,[9],0.995
same,normalized growth,[10],0.984
same,normalized growth,[11],1.01
same,normalized growth,[12],0.972
CC[C@H]1OC(=O)C[C@@H](O)[C@H](C)[C@@H](O[C@@H]2O[C@H](C)[C@@H](O[C@H]3C[C@@](C)(O)[C@@H](O)[C@H](C)O3)[C@H](N(C)C)[C@H]2O)[C@@H](CC=O)C[C@@H](C)C(=O)/C=C/C(C)=C/[C@@H]1CO[C@@H]1O[C@H](C)[C@@H](O)[C@@H](OC)[C@H]1OC,normalized growth,"locus YAL021C, strain ccr4, active compounds read low",1.01
same,normalized growth,"locus YAL026C, strain drs2, active compounds read low",0.986
same,normalized growth,"locus YAL030W, strain snc1, active compounds read low",0.997
same,normalized growth,"locus YBL061C, strain skt5, active compounds read low",0.986
same,normalized growth,"locus YBR009C, strain hhf1, active compounds read low",1
same,normalized growth,"locus YBR023C, strain chs3, active compounds read low",0.988
same,normalized growth,"locus YBR171W, strain sec66, active compounds read low",0.987
same,normalized growth,"locus YBR231C, strain swc5, active compounds read low",0.989
same,normalized growth,"locus YBR279W, strain paf1, active compounds read low",0.994
same,normalized growth,"locus YCL011C, strain gbp2, active compounds read low",0.995
same,normalized growth,"locus YCL016C, strain dcc1, active compounds read low",1
same,normalized growth,"locus YCL061C, strain MRC1, active compounds read low",1.01
same,normalized growth,"locus YCL069W, strain vba3, active compounds read low",0.992
same,normalized growth,"locus YCR088W, strain abp1, active compounds read low",1
same,normalized growth,"locus YDL005C, strain med2, active compounds read low",0.986
same,normalized growth,"locus YDL040C, strain nat1, active compounds read low",0.99
same,normalized growth,"locus YDR001C, strain nth1, active compounds read low",0.997
same,normalized growth,"locus YDR069C, strain doa4, active compounds read low",0.995
same,normalized growth,"locus YDR137W, strain rgp1, active compounds read low",1.03
same,normalized growth,"locus YDR159W, strain sac3, active compounds read low",0.971
same,normalized growth,"locus YDR195W, strain ref2",0.975
same,normalized growth,"locus YDR297W, strain sur2, active compounds read low",0.995
same,normalized growth,"locus YDR334W, strain swr1, active compounds read low",0.994
same,normalized growth,"locus YDR335W, strain msn5, active compounds read low",0.98
same,normalized growth,"locus YDR392W, strain spt3, active compounds read low",1.02
same,normalized growth,"locus YEL003W, strain gim4, active compounds read low",0.992
same,normalized growth,"locus YEL037C, strain rad23, active compounds read low",0.99
same,normalized growth,"locus YEL061C, strain CIN8 (second series), active compounds read low",0.992
same,normalized growth,"locus YER015W, strain faa2, active compounds read low",0.99
same,normalized growth,"locus YER016W, strain bim1, active compounds read low",0.991
same,normalized growth,"locus YER111C, strain swi4, active compounds read low",0.98
same,normalized growth,"locus YER155C, strain BEM2 (second series), active compounds read low",0.993
same,normalized growth,"locus YFR010W, strain ubp6, active compounds read low",0.988
same,normalized growth,"locus YGL167C, strain pmr1, active compounds read low",0.986
same,normalized growth,"locus YGL173C, strain kem1, active compounds read low",0.986
same,normalized growth,"locus YGL227W, strain vid30, active compounds read low",0.988
same,normalized growth,"locus YGL240W, strain doc1, active compounds read low",0.992
same,normalized growth,"locus YGL253W, strain hxk2, active compounds read low",0.98
same,normalized growth,"locus YHR013C, strain ard1, active compounds read low",0.985
same,normalized growth,"locus YHR027C, strain rpn1, active compounds read low",0.995
same,normalized growth,"locus YHR030C, strain SLT2, active compounds read low",0.953
same,normalized growth,"locus YHR079C, strain IRE1, active compounds read low",0.948
same,normalized growth,"locus YHR142W, strain chs7, active compounds read low",0.965
same,normalized growth,"locus YJL092W, strain hpr5, active compounds read low",0.986
same,normalized growth,"locus YJL095W, strain BCK1 (second series), active compounds read low",0.991
same,normalized growth,"locus YJL095W, strain BCK1, active compounds read low",0.962
same,normalized growth,"locus YJL115W, strain asf1, active compounds read low",0.983
same,normalized growth,"locus YJL129C, strain trk1, active compounds read low",0.971
same,normalized growth,"locus YJL154C, strain vps35, active compounds read low",0.994
same,normalized growth,"locus YJL164C, strain tpk1, active compounds read low",0.998
same,normalized growth,"locus YJL166W, strain qcr8, active compounds read low",0.991
same,normalized growth,"locus YJL187C, strain SWE1, active compounds read low",0.995
same,normalized growth,"locus YJR066W, strain TOR1, active compounds read low",0.918
same,normalized growth,"locus YKL160W, strain elf1, active compounds read low",0.993
same,normalized growth,"locus YKR026C, strain gcn3, active compounds read low",0.991
same,normalized growth,"locus YKR091W, strain srl3, active compounds read low",0.989
same,normalized growth,"locus YLL001W, strain dnm1, active compounds read low",0.977
same,normalized growth,"locus YLL026W, active compounds read low",0.995
same,normalized growth,"locus YLL041C, strain sdh2, active compounds read low",0.992
same,normalized growth,"locus YLR027C, strain aat2, active compounds read low",0.998
same,normalized growth,"locus YLR113W, strain HOG1, active compounds read low",0.954
same,normalized growth,"locus YLR221C, strain rsa3, active compounds read low",1
same,normalized growth,"locus YLR258W, strain gsy2, active compounds read low",0.995
same,normalized growth,"locus YLR262C, strain YPT6 (second series), active compounds read low",0.989
same,normalized growth,"locus YLR320W, strain mms22, active compounds read low",0.994
same,normalized growth,"locus YLR342W, strain FKS1, active compounds read low",0.984
same,normalized growth,"locus YLR357W, strain rsc2, active compounds read low",0.994
same,normalized growth,"locus YLR370C, strain arc18, active compounds read low",0.986
same,normalized growth,"locus YLR384C, strain iki3, active compounds read low",0.991
same,normalized growth,"locus YML120C, strain ndi1, active compounds read low",1
same,normalized growth,"locus YMR058W, strain fet3, active compounds read low",1
same,normalized growth,"locus YMR125W, strain sto1, active compounds read low",0.983
same,normalized growth,"locus YMR129W, active compounds read low",0.997
same,normalized growth,"locus YMR205C, strain PFK2, active compounds read low",0.986
same,normalized growth,"locus YMR231W, strain pep5, active compounds read low",0.999
same,normalized growth,"locus YNL071W, strain lat1, active compounds read low",0.993
same,normalized growth,"locus YNL183C, strain NPR1, active compounds read low",0.922
same,normalized growth,"locus YNL209W, strain ssb2, active compounds read low",0.993
same,normalized growth,"locus YNL248C, strain rpa49, active compounds read low",0.988
same,normalized growth,"locus YNL322C, strain KRE1 (second series), active compounds read low",0.985
same,normalized growth,"locus YNR049C, strain mso1, active compounds read low",0.99
same,normalized growth,"locus YOR001W, strain rrp6, active compounds read low",0.993
same,normalized growth,"locus YOR070C, strain gyp1, active compounds read low",0.996
same,normalized growth,"locus YOR080W, strain dia2, active compounds read low",0.977
same,normalized growth,"locus YOR083W, strain WHI5, active compounds read low",0.997
same,normalized growth,"locus YOR106W, strain vam3, active compounds read low",0.993
same,normalized growth,"locus YOR231W, strain MKK1, active compounds read low",0.97
same,normalized growth,"locus YOR265W, strain rbl2, active compounds read low",0.994
same,normalized growth,"locus YOR270C, strain vph1, active compounds read low",0.895
same,normalized growth,"locus YOR290C, strain snf2, active compounds read low",1.01
same,normalized growth,"locus YPL051W, strain arl3, active compounds read low",1
same,normalized growth,"locus YPL078C, strain atp4, active compounds read low",0.974
same,normalized growth,"locus YPL106C, strain sse1, active compounds read low",1
same,normalized growth,"locus YPL240C, strain hsp82, active compounds read low",1
same,normalized growth,"locus YPL256C, strain CLN2, active compounds read low",0.955
C[C@H](NC(=O)/C(C#N)=C/c1ccc(O)c(O)c1)c1ccccc1,normalized growth,[1],0.985
same,normalized growth,[2],1.04
same,normalized growth,[3],0.961
same,normalized growth,[4],0.936
same,normalized growth,[5],0.992
same,normalized growth,[6],0.985
same,normalized growth,"locus YGR229C, strain SMI1, active compounds read low",0.93
same,normalized growth,[14],0.961
same,normalized growth,"locus YMR263W, strain SAP30, active compounds read low",1
same,normalized growth,[15],1.02
same,normalized growth,[7],0.978
same,normalized growth,[8],0.991
same,normalized growth,[9],0.987
same,normalized growth,[10],1
same,normalized growth,[12],0.968
same,normalized growth,[13],0.924
